# Paper PMC7862700, “An all-to-all approach to the identification of sequence-specific readers for epigenetic DNA modifications on cytosine”
# Columns and labels:
# Assay in all cases: DAPPL (digital affinity profiling via proximity ligation, sequencing); 10 mM Tris-HCl pH 7.5, 50 mM NaCl, 1 mM DTT, 4% glycerol, room temperature, 30 min; GST-TFs on glutathione beads, 16-mer random dsDNA library, 0.1% formaldehyde crosslink after washing; high values mean tight binding
# Details in all cases: protein: recombinant; tags: N-terminal GST; dsDNA, one strand shown
# ELK4 = target: T1, ELK4 (Homo sapiens, UniProt P28324-2 1-405)
# T1 sequence: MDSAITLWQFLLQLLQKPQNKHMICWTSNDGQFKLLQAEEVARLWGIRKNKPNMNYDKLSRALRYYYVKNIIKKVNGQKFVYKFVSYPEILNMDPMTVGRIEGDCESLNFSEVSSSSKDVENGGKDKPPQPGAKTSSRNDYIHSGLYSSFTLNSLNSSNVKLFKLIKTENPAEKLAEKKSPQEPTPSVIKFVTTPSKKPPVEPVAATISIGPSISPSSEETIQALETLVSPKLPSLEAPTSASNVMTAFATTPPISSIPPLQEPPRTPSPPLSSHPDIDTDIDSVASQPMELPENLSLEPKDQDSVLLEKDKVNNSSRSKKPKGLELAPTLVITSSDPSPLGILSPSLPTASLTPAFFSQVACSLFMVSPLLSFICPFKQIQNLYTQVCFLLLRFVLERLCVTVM
# Summary of the method: (§1)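 Yeast served to express human transcription factors as GST fusions, which were then captured on glutathione beads and labelled with DNA barcodes. Pooled with a tag-only sample, they were incubated with 200 nmole of a 16-mer random double-stranded DNA library for 30 min at room temperature in Tris/NaCl/DTT/glycerol buffer, washed, crosslinked with 0.1% formaldehyde, ligated by proximity, amplified by PCR and sequenced. Dividing each hexamer's read frequency for a factor by its frequency for the tag-only sample gives the binding signal.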
# ETV2 = target: T2, ETV2 (Homo sapiens, UniProt O00321 1-342)
# T2 sequence: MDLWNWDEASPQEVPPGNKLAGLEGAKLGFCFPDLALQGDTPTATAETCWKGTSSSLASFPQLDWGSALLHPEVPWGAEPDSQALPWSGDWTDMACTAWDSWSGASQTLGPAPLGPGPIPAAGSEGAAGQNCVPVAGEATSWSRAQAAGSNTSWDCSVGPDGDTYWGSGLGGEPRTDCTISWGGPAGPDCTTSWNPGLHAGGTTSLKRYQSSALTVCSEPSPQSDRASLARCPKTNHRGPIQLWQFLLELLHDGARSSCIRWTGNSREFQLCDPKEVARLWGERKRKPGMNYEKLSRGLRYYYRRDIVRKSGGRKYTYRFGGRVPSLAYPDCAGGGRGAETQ
# Summary of the method: as §1
# ELF3 = target: T3, ELF3 (Homo sapiens, UniProt P78545 1-371)
# T3 sequence: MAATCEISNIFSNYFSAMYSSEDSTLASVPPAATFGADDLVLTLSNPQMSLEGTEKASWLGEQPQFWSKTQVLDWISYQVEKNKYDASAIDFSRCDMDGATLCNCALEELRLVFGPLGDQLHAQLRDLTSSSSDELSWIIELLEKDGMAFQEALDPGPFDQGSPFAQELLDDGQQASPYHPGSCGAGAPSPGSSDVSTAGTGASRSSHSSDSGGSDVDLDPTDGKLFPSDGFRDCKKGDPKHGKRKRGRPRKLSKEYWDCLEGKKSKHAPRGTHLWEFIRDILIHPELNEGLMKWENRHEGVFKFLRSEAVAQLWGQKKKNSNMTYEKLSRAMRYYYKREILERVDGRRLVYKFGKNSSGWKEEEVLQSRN
# Summary of the method: as §1
# ETV1 = ETV1 (Homo sapiens, UniProt P50549 1-477)
# Sequence of ETV1 (P50549 whole entry): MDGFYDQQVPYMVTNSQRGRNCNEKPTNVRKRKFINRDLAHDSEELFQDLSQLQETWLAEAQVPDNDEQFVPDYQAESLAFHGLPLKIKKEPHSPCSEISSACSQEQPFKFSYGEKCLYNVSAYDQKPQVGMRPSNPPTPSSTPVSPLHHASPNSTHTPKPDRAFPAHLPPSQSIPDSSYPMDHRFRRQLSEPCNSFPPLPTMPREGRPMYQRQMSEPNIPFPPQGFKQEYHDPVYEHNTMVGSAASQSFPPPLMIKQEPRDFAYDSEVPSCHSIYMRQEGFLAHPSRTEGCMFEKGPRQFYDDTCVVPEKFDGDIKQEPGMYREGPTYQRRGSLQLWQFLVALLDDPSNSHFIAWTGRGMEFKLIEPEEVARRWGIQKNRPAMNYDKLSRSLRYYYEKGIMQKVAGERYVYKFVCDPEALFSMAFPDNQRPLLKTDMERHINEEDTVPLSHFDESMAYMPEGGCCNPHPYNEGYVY
# Summary of the method: as §1
# ERF = target: T4, ERF (Homo sapiens, UniProt P50548 1-548)
# T4 sequence: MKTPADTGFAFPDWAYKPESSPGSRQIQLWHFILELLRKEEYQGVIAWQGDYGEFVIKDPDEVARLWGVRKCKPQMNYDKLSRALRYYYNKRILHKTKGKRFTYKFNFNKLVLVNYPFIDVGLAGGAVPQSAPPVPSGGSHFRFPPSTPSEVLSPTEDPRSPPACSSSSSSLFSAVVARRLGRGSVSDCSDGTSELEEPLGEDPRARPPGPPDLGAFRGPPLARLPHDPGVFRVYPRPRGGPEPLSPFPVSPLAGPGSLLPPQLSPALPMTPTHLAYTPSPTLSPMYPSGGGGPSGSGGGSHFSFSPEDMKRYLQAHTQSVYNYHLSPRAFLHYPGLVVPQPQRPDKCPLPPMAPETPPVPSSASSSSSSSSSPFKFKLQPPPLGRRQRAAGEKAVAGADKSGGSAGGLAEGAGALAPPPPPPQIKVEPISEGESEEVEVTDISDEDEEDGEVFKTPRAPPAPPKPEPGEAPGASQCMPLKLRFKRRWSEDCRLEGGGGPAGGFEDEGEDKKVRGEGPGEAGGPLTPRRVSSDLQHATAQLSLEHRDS
# Summary of the method: as §1
# ETV3L = target: T5, ETV3L (Homo sapiens, UniProt Q6ZN32 1-361)
# T5 sequence: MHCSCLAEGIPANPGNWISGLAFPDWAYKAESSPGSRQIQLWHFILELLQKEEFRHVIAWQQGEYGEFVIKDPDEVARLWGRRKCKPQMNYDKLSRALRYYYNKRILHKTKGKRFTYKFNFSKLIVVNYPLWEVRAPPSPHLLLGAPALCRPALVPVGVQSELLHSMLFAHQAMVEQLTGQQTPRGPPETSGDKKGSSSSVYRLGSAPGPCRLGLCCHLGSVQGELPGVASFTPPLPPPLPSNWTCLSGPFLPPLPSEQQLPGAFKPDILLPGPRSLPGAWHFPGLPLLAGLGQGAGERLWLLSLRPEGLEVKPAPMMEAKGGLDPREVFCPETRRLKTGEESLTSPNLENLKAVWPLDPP
# Summary of the method: as §1
# ETS2 = target: T6, ETS2 (Homo sapiens, UniProt P15036 1-469)
# T6 sequence: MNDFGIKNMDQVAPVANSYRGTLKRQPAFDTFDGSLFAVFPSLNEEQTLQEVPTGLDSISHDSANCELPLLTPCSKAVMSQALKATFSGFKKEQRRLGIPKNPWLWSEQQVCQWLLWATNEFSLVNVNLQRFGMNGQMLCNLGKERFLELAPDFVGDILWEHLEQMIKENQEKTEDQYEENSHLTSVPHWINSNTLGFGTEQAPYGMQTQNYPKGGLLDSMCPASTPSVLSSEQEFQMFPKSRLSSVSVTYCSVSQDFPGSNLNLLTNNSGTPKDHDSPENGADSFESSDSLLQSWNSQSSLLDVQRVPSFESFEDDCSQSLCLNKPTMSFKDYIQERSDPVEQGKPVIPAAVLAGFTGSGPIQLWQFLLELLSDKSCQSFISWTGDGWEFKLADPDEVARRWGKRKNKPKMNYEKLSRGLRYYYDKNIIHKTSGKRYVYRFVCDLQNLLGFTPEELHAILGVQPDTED
# Summary of the method: as §1
# ETV7 = target: T7, ETV7 (Homo sapiens, UniProt Q9Y603 1-341)
# T7 sequence: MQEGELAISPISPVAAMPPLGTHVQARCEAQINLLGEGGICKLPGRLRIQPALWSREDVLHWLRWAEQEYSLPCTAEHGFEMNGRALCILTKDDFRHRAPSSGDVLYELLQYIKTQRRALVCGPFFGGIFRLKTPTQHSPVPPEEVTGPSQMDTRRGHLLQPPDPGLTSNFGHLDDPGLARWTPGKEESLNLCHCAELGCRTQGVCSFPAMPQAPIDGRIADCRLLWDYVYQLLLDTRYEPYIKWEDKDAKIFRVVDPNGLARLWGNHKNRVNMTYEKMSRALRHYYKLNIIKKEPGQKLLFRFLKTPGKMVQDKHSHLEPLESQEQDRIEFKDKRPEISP
# Summary of the method: as §1
# ETV3 = target: T8, ETV3 (Homo sapiens, UniProt P41162-2 1-143)
# T8 sequence: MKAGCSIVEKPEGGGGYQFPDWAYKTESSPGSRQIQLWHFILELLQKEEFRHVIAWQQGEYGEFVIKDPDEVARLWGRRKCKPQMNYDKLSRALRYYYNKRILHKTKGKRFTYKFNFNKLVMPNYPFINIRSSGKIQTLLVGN
# Summary of the method: as §1
# ETV6 = ETV6 (Homo sapiens, UniProt P41212 1-452)
# Sequence of ETV6 (P41212 whole entry): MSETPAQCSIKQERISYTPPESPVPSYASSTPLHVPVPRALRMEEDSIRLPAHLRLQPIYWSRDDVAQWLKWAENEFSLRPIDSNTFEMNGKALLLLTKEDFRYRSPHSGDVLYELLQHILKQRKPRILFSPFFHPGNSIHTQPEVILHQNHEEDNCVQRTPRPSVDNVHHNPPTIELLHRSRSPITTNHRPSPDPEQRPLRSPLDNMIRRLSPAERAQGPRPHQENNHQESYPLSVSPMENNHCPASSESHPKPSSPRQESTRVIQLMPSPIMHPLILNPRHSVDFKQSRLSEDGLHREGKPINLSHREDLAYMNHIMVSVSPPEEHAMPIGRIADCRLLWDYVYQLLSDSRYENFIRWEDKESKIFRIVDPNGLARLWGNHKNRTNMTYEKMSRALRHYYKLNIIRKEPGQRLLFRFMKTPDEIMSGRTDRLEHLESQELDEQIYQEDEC
# Summary of the method: as §1
sequence,measurement,setting,value
ACCCCT,binding signal,ELK4,"1.28 fold enrichment (6-mer frequency, TF over GST control)"
same,binding signal,ETV2,"1.17 fold enrichment (6-mer frequency, TF over GST control)"
same,binding signal,ELF3,"1.09 fold enrichment (6-mer frequency, TF over GST control)"
same,binding signal,ETV1,"1.21 fold enrichment (6-mer frequency, TF over GST control)"
same,binding signal,ERF,"1.06 fold enrichment (6-mer frequency, TF over GST control)"
same,binding signal,ETV3L,"1.05 fold enrichment (6-mer frequency, TF over GST control)"
same,binding signal,ETS2,"1.08 fold enrichment (6-mer frequency, TF over GST control)"
same,binding signal,ETV7,"1 fold enrichment (6-mer frequency, TF over GST control)"
same,binding signal,ETV3,"1.03 fold enrichment (6-mer frequency, TF over GST control)"
same,binding signal,ETV6,"1.16 fold enrichment (6-mer frequency, TF over GST control)"
